# From PubChem BioAssay (Tox21)
# Several values for one entry are separate records, joined by “and”; a condition that tells them apart may be missing. Equal values may be shown once. Records with an inconclusive call do not appear. Some compounds were tested as several samples or in several runs, with calls that do not always agree. Activity calls are given as the source filed them. Calls follow the shape of the dose curve; as a rule, active = well fitted cell-killing curve with a large enough effect in the repeat runs; inconclusive = weak or mixed curves, or effect the other way; inactive = no such curve, though single readings can be large or run the other way.
# Test: qHTS assay for small molecule activators of the heat shock response signaling pathway - cell viability counter screen (AID 743209); also: nearly all actives have a fitted effect of over 50% in size
# Settings: HSE-bla HeLa viability, CellTiter-Glo luminescence, 5 h; series mostly up to 62.6 µM; activity change, negative = cytotoxicity: at the top concentration
# Description: U.S. Tox21 Program National Center for Advancing Translational Sciences [NCATS] NIH Chemical Genomics Center [NCGC] U.S. Environmental Protection Agency [EPA] National Institutes of Environmental Health Sciences [NIEHS] National Toxicology Program [NTP] U.S. Food and Drug Administration [FDA] Tox21 Assay Overview: Various chemicals, environmental and physiological stress conditions may lead to the activation of heat shock response/ unfolded protein response (HSR/UPR). There are three heat shock transcription factors (HSFs) (HSF-1, -2, and -4) mediating transcriptional regulation of the human HSR. To identify the compounds that activate HSR signaling, HSE-bla HeLa cell line (Invitrogen, Carlsbad, CA, USA) containing a beta-lactamase reporter gene under the control of the heat shock response elements was used to screen Tox21 10K compound library. The cytotoxicity of the Tox21 compound library against the HSE-bla HeLa cell line was tested in parallel by measuring the cell viability using CellTiter-Glo assay (Promega, Madison, WI) in the same wells.
# Tox21 Assay Protocol Summary: The CellSensor HSE-bla HeLa cells (Invitrogen, Carlsbad, CA, USA) were dispensed at 1500 cells/6uL/well into 1536-well black wall/clear bottom plates using a Multidrop combi (Thermo Fisher Scientific, Waltham, MA) dispenser. After the assay plates were incubated at 37 C and 5% CO2 overnight, 23 nL of compounds dissolved in DMSO, positive controls or DMSO only was transferred to the assay plate by a Pintool station (Kalypsys, San Diego, CA). The plates were incubated at 37 C for 5 h. After 1 uL of LiveBLAzerTM B/G FRET substrate was added using a Flying Reagent Dispenser (FRD, Beckman Coulter, Indianapolis, IN, USA), the plates were incubated at room temperature for 2.5 h, and fluorescence intensity was measured by an Envision plate reader (PerkinElmer, Shelton, CT). For cell viability readout that measures cytotoxicity, 3 ul/well of CellTiter-Glo reagent was added into the assay plates using a FRD. After 30 min incubation at room temperature, the luminescence intensity in the plates was measured using a ViewLux (PerkinElmer) plate reader.
# % is scaled to controls: 0 for no effect and ±100 for the full control effect; potency is read from the fitted curve at half-maximal effect.
SMILES,Potency,"activity change, negative = cytotoxicity"
COC(=O)[C@H]1[C@H]2C[C@@H]3c4[nH]c5cc(OC)ccc5c4CCN3C[C@H]2C[C@@H](OC(=O)c2cc(OC)c(OC)c(OC)c2)[C@@H]1OC,inactive,
CC(C)(O)CCC(C)(C)O,,7.02% [at 81.1 µM] (inactive)
CC(=O)O[C@]1(C(C)=O)CC[C@H]2[C@@H]3C[C@H](C)C4=CC(=O)CC[C@]4(C)[C@H]3CC[C@@]21C,inactive,
BrC1CCC(Br)C(Br)CCC(Br)C(Br)CCC1Br (stereo not given),inactive,
CCN(CC)c1ccc2c(C)cc(=O)oc2c1,inactive,
CC(C)(C)NCC(O)COc1ccccc1OCC1CCCO1 (stereo not given),,12.4% (inactive)
Cc1cccc2n[nH]nc12,inactive,
Cc1ccc(S(=O)(=O)Oc2ccc(N=Nc3ccc(-c4ccc(N=Nc5c(O)ccc6cc(S(=O)(=O)O)cc(S(=O)(=O)O)c56)c(C)c4)cc3C)cc2)cc1,inactive,
CCOC(=O)C(C)C(C)=O (stereo not given),,17.6% [at 81.1 µM] (inactive)
c1ccc2c(c1)-c1cccc3c1c-2cc1ccccc13,inactive,
O=C(OCc1ccccc1)c1ccc(O)cc1,,-7.68% (inactive)
C=C(C)C(=O)O,inactive,
Nc1cc(S(=O)(=O)O)cc2cc(S(=O)(=O)O)cc(O)c12,inactive,
O=C(Cl)c1cccc(C(=O)Cl)c1,inactive,
CC(C)CCCCCCc1ccc(O)cc1,39.6 µM (active) and 54.9 µM (active),
CCc1ccc(C(c2ccc(CC)cc2)C(Cl)Cl)cc1,inactive,
COC(=O)c1cccc(C(=O)OC)c1,inactive,
CC(C)CCOCc1ccccc1,,-7.35% (inactive)
N[C@@H]1CONC1=O,,-0.111% (inactive)
c1cnc2cc3c(cc2n1)C1CNCC3C1,,2.88% (inactive)

SMILES,Potency,"activity change, negative = cytotoxicity"
CC(C)(C)c1cc(C(C)(C)C)c(O)c(C(C)(C)C)c1,54.9 µM (active) and 49 µM (active),
C#CC(C)(CC)OC(=O)c1ccccc1C(=O)O (stereo not given),,18.9% (inactive)
CC(C)(C)NC(=O)[C@@H]1CN(Cc2cccnc2)CCN1C[C@@H](O)C[C@@H](Cc1ccccc1)C(=O)N[C@H]1c2ccccc2C[C@H]1O,inactive,
O=C1NCC2(CCN(CCc3ccccc3)CC2)O1,,17.3% (inactive)
COc1cc(C(=S)N2CCOCC2)ccc1O,,-26.5% (inactive)
Cc1occc(=O)c1OC(=O)C(C)C,,-0.289% (inactive)
O=c1n(CC2CO2)c(=O)n(CC2CO2)c(=O)n1CC1CO1 (stereo not given),inactive,
CCCOC(=O)c1cc(O)c(O)c(O)c1,inactive,
NC(N)=NC(=O)Cc1c(Cl)cccc1Cl,,4.84% (inactive)
CC(=O)CC(C)=O,,-1.24% [at 81.1 µM] (inactive)
CCCC(=O)c1ccccc1,,-7.07% (inactive)
Oc1ccc(Cl)cc1Cc1cc(Cl)ccc1O,22.3 µM (active) and inactive,
c1ccc2n[nH]nc2c1,,1.91% (inactive)
CC(=O)C1=C(C)[C@@H]2C[C@@]3(C1)[C@H](C)CC[C@H]3C2(C)C,inactive,
CCC(C)(C)C(=O)O[C@H]1C[C@@H](C)C=C2C=C[C@H](C)[C@H](CC[C@@H]3C[C@@H](O)CC(=O)O3)[C@H]21,54.9 µM (active),
CCC(C)(Oc1ccc(C2(c3ccc(OC(C)(CC)C(=O)O)cc3)CCCCC2)cc1)C(=O)O (stereo not given),,21% (inactive)
CNC1(C)C2CCC(C2)C1(C)C (stereo not given),,1.71% (inactive)
Oc1c(Cl)cc(Cl)c(Cl)c1Cc1c(O)c(Cl)cc(Cl)c1Cl,21.8 µM (active) and 21.9 µM (active) and inactive,
O=C(O)Cn1cnnn1,,-2.22% (inactive)
CC1=C(C=O)C(C)(C)CC=C1,,-8.76% [at 81.1 µM] (inactive)
